Screening results: PubChem BioAssay, National Center for Advancing Translational Sciences (NCATS)
Compounds with a hit are over-represented: about 6.3% of the library has one in this group of screens.
Gal4-VP16 FLuc = VP16 counterscreen qHTS for inhibitors of ROR gamma transcriptional activity | Drosophila S2 Gal4-VP16 UAS-luciferase, luminescence, 20 h | Potency, µM (highest dose often 53.6 µM), inactives show top-dose activity, negative = inhibition, most hits filed as inhibitors | 310,000 compounds, 3.5% hits | AID 2546, 2010;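 also: Gal4-VP16 expression switched on by copper sulfate through the metallothionein promoter; % is scaled to controls: 0 for no effect and ±100 for the full control effect; nearly all actives have a fitted effect of over 50% in size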
ATXN viability = Viability Counterscreen for Primary qHTS for Inhibitors of ATXN expression | AID 651635, 2014 | Potency, µM (top dose mostly 56.7 µM), usual class: cytotoxic | S2 cells (HEK-293 line with an ATXN2-luciferase reporter) viability, CellTiter-Fluor protease fluorescence, 24 h | 400,000 compounds, 0.49% hits; also: nearly all actives have a fitted effect of over 40% in size
ATXN2 expr inh = Primary qHTS for Inhibitors of ATXN expression; HEK-293 ATXN2-luciferase reporter, luminescence, 24 h; Potency, µM (doses to about 57 µM), inactives show at the top dose activity change, negative = inhibition, actives largely listed as inhibitors; 360,000 compounds, 0.72% hits; also: % is scaled to controls: 0 for no effect and ±100 for the full control effect; nearly all actives have a fitted effect of over 55% in size
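ATXN2-luciferase reporter cells (luciferase flanked by upstream and downstream ATXN2 gene portions) were treated 24 h at 37 °C with compounds at up to 57 uM. SteadyGlo luminescence gave expression; GF-AFC fluorescence gave viability.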
HepG2 viability = qHTS for Inhibitors of TGF-b: Cytotox Counterscreen. HepG2 CAGA-GFP viability, ATP luminescence, 18 h. Potency, µM (top dose mostly 46.1 µM), for the others: at the highest dose activity change, negative = cytotoxicity, most hits filed as cytotoxic. 410,000 compounds, 0.76% hits. AID 588856, 2011
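HepG2 CAGA-GFP cells (1000/well, DMEM with 1% FBS) received compound, then TGF-beta at 500 pg/mL final, and were incubated 18 hours at 37 degrees C. Viability was read by CellTiter-Glo luminescence. Media-only wells were set as complete cell-killing and DMSO as no toxicity.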
RORg inh = qHTS for inhibitors of ROR gamma transcriptional activity. Nuclear receptor ROR-gamma (Mus musculus), P51450. Potency, µM (titrated, usually from 53.6 µM), inactives show top-dose activity change, negative = inhibition, most hits filed as inhibitors. Drosophila S2 Gal4-RORgamma UAS-luciferase reporter, 20 h. 310,000 compounds, 5.4% hits; also: % is scaled to controls: 0 for no effect and ±100 for the full control effect; nearly all actives have a fitted effect of over 60% in size
Target sequence (P51450 whole entry, looked up, the tested form may be a part): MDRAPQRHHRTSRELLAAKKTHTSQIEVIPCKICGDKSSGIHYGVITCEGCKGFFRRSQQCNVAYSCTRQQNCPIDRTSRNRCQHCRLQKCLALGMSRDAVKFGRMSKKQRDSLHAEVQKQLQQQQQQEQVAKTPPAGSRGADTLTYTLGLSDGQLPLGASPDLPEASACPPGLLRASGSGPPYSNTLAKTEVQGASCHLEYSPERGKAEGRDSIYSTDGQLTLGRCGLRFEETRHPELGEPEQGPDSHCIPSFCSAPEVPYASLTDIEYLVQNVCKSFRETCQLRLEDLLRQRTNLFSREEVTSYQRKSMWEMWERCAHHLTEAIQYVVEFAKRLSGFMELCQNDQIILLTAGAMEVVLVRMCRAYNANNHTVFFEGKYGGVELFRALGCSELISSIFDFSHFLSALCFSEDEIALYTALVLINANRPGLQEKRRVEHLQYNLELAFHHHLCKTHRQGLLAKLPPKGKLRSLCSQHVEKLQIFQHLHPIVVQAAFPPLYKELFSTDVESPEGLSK
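Luminescence from a UAS-regulated Photinus luciferase reporter in stably transfected Drosophila Schneider cells is measured; decreased signal marks ROR gamma inhibition. Fusion expression is induced by 700 uM copper sulfate for 20 hr.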
TGFb inhibitor = qHTS for Inhibitors of TGF-b. 410,000 compounds, 1.2% hits. Potency, µM (doses to about 46.1 µM), inactives show at the top dose activity, negative = inhibition, hits mostly inhibitors. HepG2 CAGA-GFP TGF-b/SMAD3 reporter, GFP fluorescence, 18 h; TGF-beta stimulated, 500 pg/mL final; also: % is scaled to controls: 0 for no effect and ±100 for the full control effect; nearly all actives have a fitted effect of over 65% in size
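Using HEPG2 CAGA-GFP reporter cells at 1000 cells/well, we pinned test compounds, stimulated with recombinant TGF-beta (500 pg/mL final) and measured total well GFP after 18 h.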
Numbers without * were called inactive; i = inactive; ? = inconclusive; · = no result given; [ ] = another dose, or the depositor's remark. Calls follow the shape of the dose curve; as a rule, active = well fitted curve in the direction sought with a large enough effect; inconclusive = small, poorly fitted or top-dose-only effect, or another doubt; inactive = no such curve, though single readings can be large; an effect the other way counts as inactive or inconclusive. Potency is read from the fitted curve at half-maximal effect.

SMILES	Gal4-VP16 FLuc	ATXN viability	ATXN2 expr inh	HepG2 viability	RORg inh	TGFb inhibitor
C=CCN(CC=C)C(=S)NC(=O)c1ccc(-c2ccccc2)cc1	1µM*	·	?	-8.1%	0.501µM*	-55.5%
Fc1ccccc1N=C1NN=C(c2ccccc2)CS1	-16.6%	?	-29.4%	-45.9%	?	?
O=C(NN=Cc1ccc(O)cc1)c1ccccc1NS(=O)(=O)c1cccs1	·	i	16.8%	-11.1%	·	3.4%
COc1ccccc1N1CCN(C(=O)c2cc3c(C)nc4ccccc4c3o2)CC1	?	?	20µM*	-20.3%	41.8%	?
O=C(Nc1ccc(NC(=O)c2cccs2)cc1)c1ccc(Cl)cc1	·	i	5.3%	-33.8%	·	-8.9%
Cc1cc2nc3c(=O)[nH]c(=O)nc-3n(C[C@H](O)[C@H](O)[C@H](O)COP(=O)(O)OP(=O)(O)OC[C@H]3O[C@@H](n4cnc5c(N)ncnc54)[C@H](O)[C@@H]3O)c2cc1C	0.8%	·	·	·	35.3%	·
CCCCC[C@H](O)/C=C/[C@H]1C(=O)C=C[C@@H]1C/C=C\CCCC(=O)O	-14.3%	·	·	·	-16.6%	·
COc1ccccc1-c1cc(C(F)(F)F)nc(S(=O)(=O)CCCC(=O)Nc2cc(OC)c(OC)c(OC)c2)n1	·	i	14.7%	-15.1%	·	2.1%
CS[C@@H]1SC[C@H]2C(=O)N(C)C(C(C)C)C(=O)OC[C@@H](NC(=O)c3cnc4ccccc4n3)C(=O)N[C@@H](C)C(=O)N(C)[C@H]1C(=O)N(C)C(C(C)C)C(=O)OC[C@@H](NC(=O)c1cnc3ccccc3n1)C(=O)N[C@@H](C)C(=O)N2C (some centres not stated)	-1.3%	·	·	·	0.0398µM*	·
COCCNC(=S)N=Nc1c(O)[nH]c2c(C)cc(C)cc12	7.94µM*	i	38.3%	-22.4%	2.24µM*	24.9%
CCN(CC)c1ccccc1/C=C/[n+]1ccc(CCCCI)c2ccccc21	·	·	·	-27.9%	·	?
COCCN1C(=S)N[C@@H](c2ccccc2)C(C(=O)OC)=C1C	-5.0%	·	·	·	-24.7%	·
Cc1cccc(Nc2nc(N)nc(CCl)n2)c1	10µM*	?	?	-10.1%	?	?
CC1C/C(=N\NC(=S)NC(C)C)CC(C)(C)C1 (configuration not stated)	3.98µM*	i	-9.3%	-6.3%	1.58µM*	-8.7%
CC1(C)C(=O)CC[C@@]2(C)C1CC(O)[C@@]1(C)C3=CC(=O)OC(c4ccoc4)[C@]3(C)CCC21 (some centres not stated)	3.3%	·	·	·	13.3%	·
O=S(=O)(c1cccnc1)N1CCN(c2nc(-c3cccs3)nc3ccccc23)CC1	·	·	·	-45.8%	·	-20.2%
Cc1nn(-c2ccccc2)c(N)c1N=Nc1ccc2ccccc2c1	2.8%	i	74.2%	-32.1%	1.12µM*	?
CCOC(=O)c1c(C)oc2nc(C)nc(N3CCN(c4ccc(C(C)=O)cc4)CC3)c12	·	i	9.1%	-20.3%	·	-2.2%
Cc1ccc(-n2[nH]c(=O)c(-c3ccccn3)c2C)cc1	2.82µM*	i	1.78µM*	-17.8%	1.26µM*	2.5%
CC(=O)C(Sc1nc(NC(C)(C)C)nc(N(C)C)n1)C(C)=O	14.1µM*	i	6.6%	-0.9%	6.31µM*	-13.3%
COc1ccc(/C=C/c2c([N+](=O)[O-])c(=O)n(C)c(=O)n2C)cc1OC	6.8%	i	5.5%	1.4%	7.7%	-1.9%
O=C(CNC(=S)NC(=O)c1ccc(Cl)cc1)c1ccccc1	12.6µM*	i	22.6%	-45.9%	10µM*	-9.1%
CC#CC[N+](C)(C)CCCCCCCCCCCC	7.08µM*	?	25.1µM*	-45.9%	?	?
CN(C[C@H](Cc1ccccc1)N(C[C@@H](CC1CCCCC1)N(CCc1ccccc1)N=O)N=O)N=O	-4.7%	i	2.0%	3.0%	-25.0%	?
